Assay outcomes deposited in PubChem BioAssay by National Center for Advancing Translational Sciences (NCATS).
Shown is part of a subset that was picked to be rich in hits.
BLM inh = inhibitors of human Bloom syndrome helicase BLM; P54132; recombinant BLM DNA unwinding, fluorescence dequenching; Potency, µM (titrated, usually from 56.1 µM), for the others: at the top dose activity change, negative = inhibition, usual class: inhibitors; hit rate 0.2% among 350,000; AID 2528;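 note: plate controls were vehicle for no effect and no enzyme for full effect; nearly all actives have a fitted effect of over 35% in size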
JMJD2E inh = JMJD2E (human) inhibition | B2RXH2 | JMJD2E catalytic domain, FDH-coupled NADH fluorescence (FDH is formaldehyde dehydrogenase) | Potency, µM (top dose mostly 57.1 µM), for inactives: at the highest dose activity change, negative = inhibition, most hits filed as inhibitors | hit rate 1.6% among 230,000 | AID 2147; active = well fitted inhibition curve with a large enough effect, not every such curve was filed as active; inconclusive = small, poorly fitted or top-dose-only effect, or another doubt; inactive = no such curve, though single readings can be large or run the other way;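 note: 0% = wells with enzyme and -100% = buffer wells without enzyme; nearly all actives have a fitted effect of over 50% in size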
Target sequence (B2RXH2 1-337 limits assumed): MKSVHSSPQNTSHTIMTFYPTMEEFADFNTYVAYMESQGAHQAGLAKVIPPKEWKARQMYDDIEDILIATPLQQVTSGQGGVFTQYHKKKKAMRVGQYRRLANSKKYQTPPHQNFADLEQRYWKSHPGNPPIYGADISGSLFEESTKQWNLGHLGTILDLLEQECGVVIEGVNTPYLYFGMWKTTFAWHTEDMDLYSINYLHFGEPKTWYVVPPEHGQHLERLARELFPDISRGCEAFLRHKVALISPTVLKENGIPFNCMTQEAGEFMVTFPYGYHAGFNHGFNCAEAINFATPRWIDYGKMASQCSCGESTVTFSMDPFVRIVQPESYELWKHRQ
APE1 inh-1 = inhibitors of human APE1 endonuclease | P27695 | recombinant APE1, TAMRA/BHQ-2 abasic DNA cleavage fluorescence | Potency, µM (highest dose often 65.8 µM), inactives show at the highest dose activity change, negative = inhibition, actives largely listed as inhibitors | hit rate 0.35% among 350,000 | AID 2517;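 note: plate controls were vehicle for no effect and reference inhibitor for full effect; nearly all actives have a fitted effect of over 55% in size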
Target sequence (P27695 whole entry, looked up): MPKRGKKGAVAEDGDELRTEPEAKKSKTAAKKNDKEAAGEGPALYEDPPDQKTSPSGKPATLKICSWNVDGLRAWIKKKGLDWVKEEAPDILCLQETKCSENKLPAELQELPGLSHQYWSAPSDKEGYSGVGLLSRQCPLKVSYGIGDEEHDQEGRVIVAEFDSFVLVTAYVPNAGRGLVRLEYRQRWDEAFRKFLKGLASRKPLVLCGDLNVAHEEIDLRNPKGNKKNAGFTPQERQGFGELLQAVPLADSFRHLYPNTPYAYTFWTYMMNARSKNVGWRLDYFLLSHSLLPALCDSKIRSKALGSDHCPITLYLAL
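0.75 nM APE1 + cpd, 15 min RT; start w/ 50 nM TAMRA/BHQ-2 THF-abasic dsDNA; kinetic fluor 525/598 nm ×3 reads @60 s; Δ(read3−read1); normalized to DMSO and NSC13755 control wells.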
L3MBTL1 inh = blocks human L3MBTL1. Q9Y468. AlphaScreen L3MBTL1–H3K9me1 peptide binding. Potency, µM (top dose mostly 57.1 µM), without a hit: at the top dose activity, negative = inhibition, hits mostly inhibitors. hit rate 0.66% among 230,000. AID 485360; note: nearly all actives have a fitted effect of over 60% in size
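L3MBTL1 (50 nM) pre-complexed 30 min with biotinylated H3(1-15)K9me1 peptide (75 nM), then compounds added for 30 min at room temperature; AlphaScreen streptavidin donor/nickel chelate acceptor beads (10 ug/mL final) read after 30 min dark incubation.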
RECQ1 inh = RECQ1 (human) helicase inhibition. RECQ1 DNA unwinding, red fluorescence kinetic read. Potency, µM (series often up to 57.3 µM), inactives show top-dose activity, negative = inhibition, most hits filed as inhibitors. hit rate 0.54% among 240,000. AID 2549;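 note: plate controls were vehicle for no effect and no enzyme for full effect; nearly all actives have a fitted effect of over 30% in size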
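50 nM RECQ1T1 preincubated 15 min with compound in Tris pH 8.0 buffer with MgCl2, DTT, Tween-20 and 2.5 ug/ml poly(dI-dC); started with 200 nM TAMRA/BHQ-2 forked duplex and 2 mM ATP. Unwinding read as fluorescence (525/598 nm), two reads 2 h apart.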
GCN5L2 inh = GCN5L2 (KAT2A) acetyltransferase inhibition; GCN5L2 HAT assay, ThioGlo1 CoA-SH fluorescence; Potency, µM (top dose mostly 58.9 µM), for inactives: at the highest dose activity change, negative = inhibition, usual class: inhibitors; hit rate 0.21% among 390,000; AID 504327
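Free CoA generated was detected with ThioGlo1 (50uM) fluorescence at Ex340nm/Em540nm, read immediately and after 20 min at room temperature. Enzyme, 20 nM in HEPES pH 7.5 buffer, saw compounds 15 min before adding 75uM H3(1-25) peptide and 70uM acetyl-CoA.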
DNA dye displace = DNA dye displacement counter-screen activity. shares compounds with APE1 inh-1. hit rate 7% among 480. DNA fluorescent dye displacement counterscreen, fluorescence. Potency, µM (titrated, usually from 28.5 µM), without a hit: top-dose activity change, negative = inhibition, hits mostly inhibitors;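 note: loss of thiazole orange fluorescence as the dye is displaced from duplex DNA; 0% = ThO with dsDNA and no compound and -100% = ThO without dsDNA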
EndoIV counter = Endo IV (E. coli) inhibition counter-screen; E. coli Endo IV, fluorogenic AP-site DNA cleavage; shares compounds with APE1 inh-1; Potency, µM (top dose mostly 27.1 µM), for the others: top-dose activity change, negative = inhibition, usual class: inhibitors; hit rate 4% among 560;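 note: plate controls were uninhibited enzyme wells for no effect and no enzyme buffer wells for full effect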
APE1 inh-2 = APE1 (human) endonuclease inhibition, confirmation; shares compounds with APE1 inh-1; purified APE1, fluorogenic abasic-site DNA cleavage; Potency, µM (series often up to 57.1 µM), for inactives: top-dose activity change, negative = inhibition, most hits filed as inhibitors; hit rate 44% among 750; AID 2572; note: nearly all actives have a fitted effect of over 30% in size
APE1 FP = APE1 (human) DNA binding inhibition, fluorescence polarization. hit rate 7% among 480. APE1 binding to TAMRA-labelled double-stranded DNA, fluorescence polarization displacement. shares compounds with APE1 inh-1. Potency, µM (titrated, usually from 28.5 µM), for the others: top-dose activity, negative = inhibition, usual class: inhibitors
RECQ1 conf = confirmation of human RECQ1 helicase inhibitors; shares compounds with RECQ1 inh; RECQ1 helicase DNA unwinding, fluorescence; Potency, µM (series often up to 229 µM), for the others: top-dose activity change, negative = inhibition, actives largely listed as inhibitors; hit rate 28% among 610; AID 2708; note: nearly all actives have a fitted effect of over 45% in size
RECQ1 ADP FP = ADP displacement flagged in RECQ1 inhibitor counter-screen. shares compounds with RECQ1 inh. hit rate 27% among 530. ADP fluorescence polarization displacement counterscreen. Potency, µM (titrated, usually from 228 µM), inactives show at the top dose activity change, negative = inhibition, usual class: inhibitors; note: nearly all actives have a fitted effect of over 45% in size
Active calls of the source: *; i = inactive; ? = inconclusive; · = no result given; ! = not confirmed by another sample; [ ] = remark or other dose. Unless noted, calls come from the whole dose curve; as a rule, active = well fitted curve in the direction sought with a large enough effect; inconclusive = small, poorly fitted or top-dose-only effect, or another doubt; inactive = no such curve, though single readings can be large; an effect the other way counts as inactive or inconclusive. Unless noted, % is set by controls: 0 for no effect and ±100 for the full control effect; potency is the fitted concentration of half-maximal effect.

SMILES	BLM inh	JMJD2E inh	APE1 inh-1	L3MBTL1 inh	RECQ1 inh	GCN5L2 inh	EndoIV counter	APE1 inh-2	others
CCOc1ccc2c3c1O[C@H]1[C@@H](O)C=C[C@H]4[C@@H](C2)N(C)CC[C@@]341	1%	·	·	·	·	3%	·	·
N#CC(C#N)=Cc1ccc(O)cc1	-15%	·	?	·	16%	?	·	·
CN1Cc2ccccc2[C@@H]2c3cccc4[nH]cc(c34)C[C@H]21	2%	10µM*	?	·	-11%	-17%	-22%[57.1 µM]	?	DNA dye displace=-6%[57.1 µM];APE1 FP=-9%[57.1 µM]
Cl/C=C/CCl	·	·	17%	·	7%	·	·	·
NC(Cc1cc(O)c(O)cc1O)C(=O)O (centres undefined)	·	13µM*	0.11µM*	0.16µM*	0.63µM*	0.63µM*	-17%[57.1 µM]	0.79µM*	RECQ1 conf=45µM*;RECQ1 ADP FP=20µM*
CO/N=C(\C(=O)N[C@@H]1C(=O)N2C(C(=O)O)=C(CSc3nc(=O)c(O)nn3C)CSC12)c1csc(N)n1 (some centres undefined)	·	?	10µM*	·	?	3%	-15%[57.1 µM]	2.2µM*
O=c1[nH]c(=O)n(-c2ccccc2)c(O)c1/C=C/C=Nc1ccccc1	-12%	-10%	-3%	9%	-18%	13%	·	·
Oc1ccccc1O	·	14µM*	28µM*!	18µM*	16µM*!	-7%	13%[57.1 µM]	-15%
C/C=C(/C)C(=O)O[C@H]1C(C)=C2C([C@@H]1OC(=O)CCCCCCC)[C@@](C)(OC(C)=O)C[C@@H](OC(=O)CCC)[C@@]1(O)[C@H]2OC(=O)[C@@]1(C)O (some centres undefined)	·	-12%	-4%	·	-15%	·	10µM*	?
Cc1o[nH]c(=O)c1C[C@H](N)C(=O)O	94%	-9%	-3%	·	0%	0%	·	·
COc1ccc(Cn2c(O)c(/C=N/NC(=O)c3ccccc3)c(=O)[nH]c2=O)cc1	-3%	3%	6%	-1%	1%	-27%	·	·
CC(N)C(O)c1ccc(O)c(O)c1 (centres undefined)	3%	16µM*	1.4µM*!	·	7.1µM*!	10%	36%[57.1 µM]	-2%	DNA dye displace=-5%[57.1 µM];APE1 FP=0%[57.1 µM];RECQ1 conf=?;RECQ1 ADP FP=14µM*
Cc1cccc2c3c(ccc12)C1=C(C(=O)C3=O)[C@@H](C)CO1	-10%	·	-3%	·	14%	-8%	·	·
Cc1cnc2c(C(=O)O)c(Cl)ccc2c1	2%	·	-4%	·	-7%	5%	·	·
C[C@@H](N)[C@@H](O)c1ccccc1	·	·	5%[21 µM]	·	·	·	·	·
CC1=C2C3OC(=O)C(C)C3CC[C@@]2(C)C=CC1=O (some centres undefined)	2%	5%	?	4%	-16%	?	-4%[57.1 µM]	-4%
O=C1NC(=O)N(c2ccc3c(c2)OCO3)C(=O)/C1=C\c1ccc(-c2ccccc2C(=O)O)o1	-2%	?	20µM*	?	-16%	-16%	-4%	10µM*	DNA dye displace=14%;APE1 FP=5%
O=C1NC(=O)N(c2ccc3c(c2)OCO3)C(=O)/C1=C/c1ccc(N2CCCCC2)o1	-1%	-9%	-7%	-4%	-3%	-13%	·	·
CC(=O)OCC1=C(C(=O)O)N2C(=O)C(NC(=O)CCCC(N)C(=O)O)C2SC1 (centres undefined)	?	8.9µM*	22µM*	·	3%	15%	27%[57.1 µM]	-7%	DNA dye displace=-1%[57.1 µM];APE1 FP=30%[57.1 µM]
O=C1C=CC(=O)c2c(O)cccc21	5.6µM*	7.1µM*	0.32µM*	·	4.5µM*	0.63µM*	-29%[57.1 µM]	?	RECQ1 conf=7.9µM*;RECQ1 ADP FP=?
NCCc1cc(O)c(O)cc1O	?	6.3µM*	0.4µM*	·	8.9µM*	?	-14%[57.1 µM]	?	DNA dye displace=?;APE1 FP=28µM*!;RECQ1 conf=126µM*;RECQ1 ADP FP=100µM*
CCN(CC)c1ccc(/C=C2\C(=O)NC(=O)N(CC3CCCO3)C2=O)cc1 (centres undefined)	2%	?	0%	-6%	-4%	-5%	·	·
CC1CC(=O)O1 (centres undefined)	·	·	1%	·	2%	·	·	·
C/C(O)=C1\C(=O)[C@@H]2[C@H]3c4c[nH]c5cccc(c45)C[C@H]3C(C)(C)N2C1=O	·	·	15%	·	6%	-4%	·	·
CCc1c(C(=O)OC)ncc2[nH]c3cc(OC)c(OC)cc3c12	·	?	-9%	·	-4%	·	-54%[57.1 µM]	-27%
CN1CC[C@@]2(CCCN(C(=O)c3ccncc3)C2)C1	3%	·	1%	·	i	-1%	·	·
CC(CO)(CO)N=Cc1c(O)n(-c2cccc3ccccc23)c(=O)[nH]c1=O	0%	-2%	-2%	·	10%	-4%	·	·
CC(=O)OC1CCC2(C)C3=C(CCC2C1(C)C)[C@]1(C)CCC(C(C)CCC=C(C)C)[C@]1(C)CC3 (some centres undefined)	-4%	-11%	?	·	i	-5%	·	·
Cc1cc(/C=C2/C(=O)NC(=O)N(Cc3ccco3)C2=O)c(C)n1-c1ccccc1	-28%	-8%	?	-28%	28µM*	-17%	8%	?	DNA dye displace=4%;APE1 FP=-3%
CNc1ccc2oc(C[C@H]3O[C@]4(CC[C@H]3C)O[C@H]([C@H](C)C(=O)c3ccc[nH]3)[C@H](C)C[C@H]4C)nc2c1C(=O)O	0%	?	?	·	i	?	·	·
